Measured values published in PubChem BioAssay AID431 (Sanford-Burnham Center for Chemical Genomics, 2006).
Out of some 63,000 compounds screened, about 1,100 (1.7%) were called active. The sample holds actives, similar compounds and a random draw of the others, so the mix is not that of the screen. Entries with a potency or affinity are not part of this list. A number with no mark means an inactive call.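 Rule for the calls: active = compounds whose percent cytotoxicity in the single-dose primary screen, scaled between solvent and toxic-drug controls, exceeds 50; inactive = the rest.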

Assay: cytotoxicity in KRAS-transformed pancreatic duct cells, primary screen, cell-based, fluorescence, HTS (AID 431);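 note: 0% = DMSO solvent wells and 100% = doxorubicin-treated wells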
Conditions: HPDE-C7K KRASV12 cells, Alamar Blue viability, 48 h; at 10 µM; stronger effect = higher value

| SMILES | cytotoxicity |
| --- | --- |
| Cn1c(=O)c2c(nc(NCCCN3CCOCC3)n2Cc2ccc(Cl)cc2)n(C)c1=O | -3.3% |
| O=C(Nc1cccnc1)C1CCCN(S(=O)(=O)c2cccc3nsnc23)C1 (stereo not drawn) | -2.5% |
| CN1CCN(c2nc(Nc3cccc(C(F)(F)F)c3)nc(N3CCOCC3)n2)CC1 | 52.3% (active) |
| COc1ccc(NC(=O)CNCCC2=CCCCC2)cc1 | -7.1% |
| CC1CC(C)CN(S(=O)(=O)c2ccc3c(c2)oc(=O)n3CC(=O)N2CCOCC2)C1 (stereo not drawn) | 2.5% |
| Cc1ccc(-c2csc3nc(C)n(-n4cccc4)c(=O)c23)o1 | 0.5% |
| CCOC(=O)c1c(NC(N)=O)sc(C)c1C | 7.3% |
| COc1ccc(C(=O)n2c(-c3ccco3)nc3ccccc32)cc1 | 58.3% (active) |
| COc1ccc2nc3sc(C(=O)NCc4cccs4)c(N)c3cc2c1 | 5.5% |
| CC1CCc2c(nc3ncnn3c2N2CCN(c3ccccc3F)CC2)C1 (stereo not drawn) | -5.6% |
| Cc1ccccc1Cc1c(C)nc2c(C(=O)N3CCN(Cc4ccc5c(c4)OCO5)CC3)cnn2c1C | -9.2% |
| CCSc1nnc(NC(=O)c2cccs2)s1 | 22.4% |
| CCOC(=O)C1CCN(C(=O)CCn2c(=O)[nH]c3ccccc3c2=O)CC1 | -4.8% |
| CC1Cc2ccccc2N1C(=O)c1cc2c(=O)n3ccccc3nc2n1C (stereo not drawn) | 3.6% |
| COC(=O)C(C(=O)Nc1cc(C)on1)C1CCCCCC1 (stereo not drawn) | -4.9% |
| COc1ccccc1-c1nnc2n1N=C(c1ccc(O)c(O)c1)CS2 | 54.8% (active) |
| O=C(N1CCN(c2ccccn2)CC1)N1c2ccccc2Sc2ccccc21 | 66.6% (active) |
| Cc1cc(=O)[nH]c(-n2nc(C)cc2C)n1 | -16% |
| COc1cccc(-c2nn(-c3ccccc3)cc2CO)c1 | 7.7% |
| CCc1nnc(NC(=O)CSc2nc(C)c3c(c2C#N)CCCC3)s1 | 75.3% (active) |
| COc1cc2c(=O)n(Cc3ccccc3)c(=O)n(CC(=O)C(C)(C)C)c2cc1OC | -1.3% |
| COc1ccccc1N1CCN(C(=O)C2CCN(S(=O)(=O)c3ccc(Cl)cc3)CC2)CC1 | -11.9% |
| CCn1cc(C(=O)NCc2ccccn2)c(=O)c2cc(F)c(N3CCN(C)CC3)cc21 | 2.1% |
| O=C(CC1CCCCC1)c1c(O)c2ccccc2oc1=O | 59.2% (active) |
| COc1ccc(C2=CC(c3ccc(OC)c(OC)c3)n3nnnc3N2)c(OC)c1 (stereo not drawn) | 4% |

| SMILES | cytotoxicity |
| --- | --- |
| CCOc1ccc(-c2nnn(CC(=O)Nc3cc(OC)ccc3OC)n2)cc1OCC | 70.6% (active) |
| C=CCn1c(=N)c(C(=O)OC)cc2c(=O)n3cccc(C)c3nc21 | -26.9% |
| CC(C)c1ccc(OC(=O)NCCO)cc1 | -6.6% |
| Cc1ccccc1NC(=O)N1C2CCCC1CC(NC(=O)C(C)(C)C)C2 (stereo not drawn) | -3.9% |
| CCOC(=O)c1ccccc1NC(=O)c1ccccc1SC | 21.6% |
| CC1(C)CC(=O)C(C=NCC2CCCO2)=C(O)C1 (stereo not drawn) | -19.7% |
| CCCCn1nnnc1NCc1cccc(OC)c1OC | 12.8% |
| C=CCc1ccccc1OCC(O)CN1CCN(c2ccc(OC)cc2)CC1 (stereo not drawn) | 9.3% |
| CC(NC(=O)Nc1nccs1)(C(F)(F)F)C(F)(F)F | -3.9% |
| CC(C)(C)NC(=O)C1N(c2cccnc2)C(=O)C2C(C(=O)Nc3ccccc3)C3(C)C=CC21O3 (stereo not drawn) | -15.4% |
| CCC1CCCCN1c1nc(-c2cccc(OC)c2O)nc2ccccc12 (stereo not drawn) | 8.3% |
| COc1cccc(-c2nnn(CC(=O)NC3CCCC3)n2)c1OC | 3.1% |
| Cc1ccc(CNc2ccc3c(c2)OCO3)cc1 | 28.9% |
| COc1cccc(N2CCN(c3ncnc4c3[nH]c3ccc(F)cc34)CC2C)c1 (stereo not drawn) | 121% (active) |
| Cc1noc(C)c1S(=O)(=O)N(CC(=O)Nc1ccc2c(c1)OCO2)c1ccc(C(C)C)cc1 | -3.1% |
| CCCCCC(=O)N1CCN(c2ccc(C(C)=O)cc2F)CC1 | 0.9% |
| Cc1c(C(=O)OC2CCCCC2)[nH]c2c1C(=O)CC(C)(C)C2 | 3.6% |
| CC(=O)c1sc(NC(=O)c2ccco2)nc1-c1ccccc1 | 6.3% |
| c1cncc(Nc2nc(-c3ccncc3)cs2)c1 | 4.9% |
| COC(=O)c1ccccc1NC(=O)c1ccc(-c2ccccc2F)o1 | 90.9% (active) |
| COC(=O)Cc1cc(=O)[nH]c(Nc2nc3ccccc3o2)n1 | 11.4% |
| Cc1ccccc1CS(=O)(=O)Cc1ccc(C(=O)NCCCN2CCCC2=O)o1 | -10.2% |
| CC(C)N(C(=O)COc1ccc(Br)cc1Cl)C(C)C | -4.2% |
| O=C(c1ccccc1C(=O)N1CCN(c2ccccc2F)CC1)N1CCN(c2ccccc2F)CC1 | 4% |
| CCOC(=O)N1CCN(S(=O)(=O)c2cc(Cl)ccc2Cl)CC1 | -7.3% |

| SMILES | cytotoxicity |
| --- | --- |
| Cc1ccc(S(=O)(=O)N2CCCCC2)cc1C(=O)c1nccn1C | -13.8% |
| O=C1[C@@H]2Cc3ccccc3CN2C(=O)N1c1cccc(F)c1 | -8.3% |
| Cc1cc(Nc2ccc3ccccc3c2)n2ncnc2n1 | -8.1% |
| CCCCN(CC)S(=O)(=O)N1CCC(C(=O)NCc2ccc(F)cc2)CC1 | -8.2% |
| O=C(c1ccco1)N1CCN(c2ncnc3c2[nH]c2ccccc23)CC1 | 21.1% |
| COc1ccccc1NC(=O)CC1Nc2ccccc2NC1=O (stereo not drawn) | -4.5% |
| COc1ccc(CCNC(=O)CCn2c(=O)oc3ccccc32)cc1 | -9.7% |
| CC(C)(C)c1ccc(-c2nc(C#N)c(NCc3ccncc3)o2)cc1 | 60.5% (active) |
| Cc1ccc(-c2nnc3n2N=C(c2ccccc2)CS3)cc1 | -2.4% |
| Cc1ccccc1N1CCN(C(=O)C2CCCCC2)CC1 | -1% |
| CCN=C1SC(CC(=O)Nc2sc3c(c2C#N)CCCC3)C(=O)N1CC (stereo not drawn) | -3.9% |
| CCCCCCc1cc2cc(-c3nnc(-c4ccccc4O)o3)c(=O)oc2cc1O | 55.8% (active) |
| O=S(=O)(c1cccc(-c2csc(-c3cccnc3)n2)c1)N1CCCCC1 | -13.4% |
| Cc1ccc(C)c(C(=O)CSc2nnnn2-c2cccnc2)c1 | 0.6% |
| Cc1cccc(-n2c(C)nc3c(cnn3-c3ccc(F)cc3)c2=O)c1 | -11.2% |
| CCn1cc(C(=O)NCC2CCCO2)c(=O)c2cc(S(=O)(=O)N(C)C3CCCCC3)ccc21 (stereo not drawn) | 13.1% |
| Oc1ccccc1Nc1nc(NCC2CCCO2)c2ccccc2n1 (stereo not drawn) | 12.1% |
| OC(COc1ccc(Cl)cc1)CN1C2=NCCCN2c2ccccc21 (stereo not drawn) | 6.4% |
| Fc1ccc(-c2ccc(-c3nn4c(-c5ccco5)nnc4s3)o2)cc1 | 83.7% (active) |
| Cc1ccc(Oc2ccc(NC(=O)c3ccco3)cc2)cc1 | 84.2% (active) |
| Cc1csc(=N)n1CC(=O)N1CCc2ccccc21 | -5.1% |
| COC(=O)C1=C(C)N=c2s/c(=C/c3ccoc3)c(=O)n2C1c1ccccc1 (stereo not drawn) | 8.9% |
| CC(C)(C)c1ccc(C(=O)CCCSC2=C(C#N)C(c3ccco3)C3=C(CCCC3=O)N2)cc1 (stereo not drawn) | 18.5% |
| CC1CCc2nc(NC(=O)Cc3cccs3)sc2C1 (stereo not drawn) | -16% |
| CCc1ccc(-c2cn(-c3nc(C)cc(C)n3)c(=N)o2)cc1 | 54.8% (active) |

| SMILES | cytotoxicity |
| --- | --- |
| O=C(c1cccc(-c2nnc(-c3ccccc3)o2)c1)N1CCCCC1 | 14% |
| COc1cccc(-c2nc(NC(C)(C)C)c3ccccc3n2)c1O | 20.9% |
| CC1(C)CC(=O)c2cnn(-c3nc4ccccc4[nH]3)c2C1 | -19% |
| CCC(=O)Nc1ccc(C(=O)n2nc(C)cc2C)cc1 | 10.7% |
| COc1cc(NS(=O)(=O)c2ccc(OC)c(C)c2C)c(OC)cc1Cl | 64.1% (active) |
| N#C/C(=C\c1ccc(O)c(O)c1)S(=O)(=O)c1ccccc1 | 5.4% |
| COc1cc(C)c(C(C)C)cc1S(=O)(=O)N1CCN(C)CC1 | -21.8% |
| CSc1nnc2n(CCc3ccccc3)c(=O)c3c4c(sc3n12)CCCC4 | 15.3% |
| Cc1nn(C)cc1/C=N/O | -2% |
| Cc1c(-c2ccccc2)c(P(=O)(N2CCOCC2)N2CCOCC2)c2ccccn12 | -4.4% |
| O=C(CSc1nnc(NCc2ccccc2)s1)c1ccco1 | -6.2% |
| O=C(O)CSc1nnc(-c2ccccc2)o1 | 19.6% |
| CCOc1ccc(C(C)(N)C(=O)O)cc1 (stereo not drawn) | 5.7% |
| CCCc1[nH]n(-c2nc3ccccc3s2)c(=O)c1C=NCCN1CCOCC1 | 24.1% |
| CN(C)CCC(=O)c1ccc(Cl)cc1 | 13.3% |
| N#Cc1nc(-c2ccc(OCc3ccccc3)cc2)oc1NCc1cccnc1 | 12.7% |
| CCOC(=O)c1cc(NC(=O)c2ccoc2C)cc(C(=O)OCC)c1 | 15.5% |
| Cc1cccc(NC(=O)c2ccc(S(=O)(=O)N3CCCCC3)cc2)n1 | 2.7% |
| COc1ccc(-c2nnc(NC(=O)c3ccc(S(=O)(=O)N4CCCc5ccccc54)cc3)o2)cc1 | 49.3% |
| CCc1nnc(NC(=O)CSc2nnc(Cc3cccn3C)n2C)s1 | 4% |
| COc1ccc(OC)c(-n2cnc3cc(C(=O)O)ccc32)c1 | -15.9% |
| Cc1ccc2c(c1)NC(=O)C(CC(=O)NCCN(CC(C)C)CC(C)C)O2 (stereo not drawn) | 15.6% |
| CCCCC(=O)Nc1ccc2c(c1)nc1n2CCOC1 | -4.8% |
